The results in this text go back to PubChem BioAssay.

The subject of assay [1] is TRPC4 beta (transient receptor potential cation channel C4), mouse. Nature of the assay: activators of mouse TRPC4 channel, confirmation, cell-based, Fluo4 calcium, HEK293 TRPC4beta/mu-opioid, duplicates, 10 µM (AID 2426;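 active = fluorescence ratio normalized to control raised more than 50% in primary screen plus both repeat runs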;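 as to activation: percent rise of integrated ratio over buffer wells lacking compound which define 0%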). As to conditions: Fluo4 calcium fluorescence, at 10 µM; stronger effect = higher value.
In assay [2] the test system is transient receptor potential cation channel C4 beta (TRPC4), mouse. As to the kind of experiment: activators of mouse TRPC4 channel, confirmation, cell-based, second round, Fluo4, HEK293 TRPC4beta/mu-opioid, 1 µM (AID 2461;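 active = primary screen active and over 50% activation in each of two duplicate runs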). As to conditions: Fluo4 calcium fluorescence, at 1 µM; stronger effect = higher value.
The subject of assay [3] is TRPC4 (transient receptor potential cation channel C4 beta), mouse. As to the kind of experiment: positive allosteric modulators of mouse TRPC4, confirmation, cell-based, second round, Fluo-4, HEK293 TRPC4beta/mu-opioid, 1 µM (AID 2554). As to conditions: DAMGO EC20, Fluo-4 calcium flux, at 1 µM; stronger effect = higher value. On the technique in general: A change in cytosolic calcium serves as a functional read-out for many receptors and channels.

In assay [4] the test system is TRPC4 beta (transient receptor potential cation channel C4), mouse. Nature of the assay: positive allosteric modulators of mouse TRPC4, confirmation, cell-based, Fluo-4, HEK293 TRPC4beta/mu-opioid (AID 2555;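 active = primary screen hit whose calcium fluorescence ratio, in both repeats, exceeds the weak agonist control mean by 3 SD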). The following applies: DAMGO EC20, Fluo-4 calcium flux, at 10 µM; stronger effect = higher value.
Assay [5] deals with Short transient receptor potential channel 4 (Mus musculus) (UniProt Q9QUQ5). As to the kind of experiment: inhibitors of mouse TRPC4 channel, confirmation, cell-based, Fluo4, HEK293 TRPC4beta/mu-opioid (AID 2636;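 active = calcium signal cut by more than 3 SD below the full-agonist control yet still positive, in both repeats and the earlier primary screen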). As to conditions: DAMGO, Fluo4 calcium flux, at 10 µM; stronger effect = higher value.
Short transient receptor potential channel 4 (Mus musculus), sequence (Q9QUQ5 whole entry, looked up): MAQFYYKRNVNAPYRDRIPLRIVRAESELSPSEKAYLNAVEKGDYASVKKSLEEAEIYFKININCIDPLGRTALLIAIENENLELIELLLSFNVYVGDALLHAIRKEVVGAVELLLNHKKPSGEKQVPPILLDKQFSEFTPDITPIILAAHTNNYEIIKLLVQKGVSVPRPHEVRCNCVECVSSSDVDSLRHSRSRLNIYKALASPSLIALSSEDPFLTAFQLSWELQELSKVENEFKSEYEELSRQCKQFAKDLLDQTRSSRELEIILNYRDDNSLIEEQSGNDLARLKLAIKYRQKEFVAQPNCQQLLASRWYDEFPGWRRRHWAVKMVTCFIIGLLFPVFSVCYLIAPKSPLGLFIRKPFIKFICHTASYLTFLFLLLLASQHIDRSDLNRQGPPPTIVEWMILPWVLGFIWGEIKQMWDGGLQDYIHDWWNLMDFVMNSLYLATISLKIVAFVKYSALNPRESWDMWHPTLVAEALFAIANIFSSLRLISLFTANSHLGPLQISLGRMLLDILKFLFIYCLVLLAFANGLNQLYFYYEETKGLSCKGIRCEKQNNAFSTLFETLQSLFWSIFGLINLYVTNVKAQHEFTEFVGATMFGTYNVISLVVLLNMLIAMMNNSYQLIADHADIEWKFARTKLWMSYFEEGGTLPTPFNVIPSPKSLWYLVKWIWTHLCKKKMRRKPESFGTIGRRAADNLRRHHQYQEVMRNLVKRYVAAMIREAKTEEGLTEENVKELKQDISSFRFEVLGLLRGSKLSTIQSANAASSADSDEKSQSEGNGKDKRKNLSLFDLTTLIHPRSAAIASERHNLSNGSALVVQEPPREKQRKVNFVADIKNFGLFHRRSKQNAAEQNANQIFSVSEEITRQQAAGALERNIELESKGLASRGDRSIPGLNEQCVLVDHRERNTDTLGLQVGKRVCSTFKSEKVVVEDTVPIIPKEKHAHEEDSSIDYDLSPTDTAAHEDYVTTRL
Assay [6] shares this target. Nature of the assay: inhibitors of mouse TRPC4 channel, confirmation, cell-based, second round, Fluo4, HEK293 TRPC4beta/mu-opioid, 1 µM (AID 2637;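 active = calcium signal ratio cut to more than 3 SD under the fully stimulated control mean yet still positive, in both repeats and the primary screen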;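 as to inhibition: percent of integrated ratio relative to wells lacking test compound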). The following applies: Fluo4 calcium flux, DAMGO, at 1 µM; stronger effect = higher value.
Assay [7] shares this target. As to the kind of experiment: mouse TRPC4 channel activators, dose response, cell-based, HEK293 TRPC4/mu-opioid, Fluo-4 calcium (AID 434937;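 active = primary screen activator hit with a dose response curve and TRPC4 channel activation at any tested dose; inactive = no activation, no dose response, or not a primary hit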).
Assay [8] has the same target. Nature of the assay: TRPC4 positive allosteric modulators, dose response, cell-based, HEK293 TRPC4/mu-opioid, Fluo-4 calcium, EC20 DAMGO (AID 434941;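 active = earlier screen potentiator hit that boosts the TRPC4 ion channel at some dose, with a dose response; inactive = no potentiation, no dose response, or not a prior hit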;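 also: calcium entry triggered by an EC20 dose of DAMGO at the co-expressed mu-opioid receptor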).
For assay [9] the target is unchanged. Nature of the assay: mouse TRPC4 channel inhibitors, dose response, cell-based, HEK293 TRPC4/mu-opioid, Fluo-4 calcium (AID 434942;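 active = primary screen inhibitor hit that blocks the TRPC4 channel at some tested dose, yielding a dose curve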).
In assay [10] the target is Short transient receptor potential channel 6 (Mus musculus) (UniProt Q61143). As to the kind of experiment: inhibition of mouse TRPC6 channel, confirmation, selectivity assay for TRPC4 inhibitor project, cell-based, HEK293, membrane potential dye, duplicate (AID 434948;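 active = active in primary screen and both duplicates, each dropping signal beyond three positive-control SD with fluorescence still positive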). As to conditions: HEK293 TRPC6, membrane potential dye fluorescence, at 10 µM, stimulated with maximal-effect acetylcholine; stronger effect = higher value.
Short transient receptor potential channel 6 (Mus musculus), sequence (Q61143 whole entry, looked up): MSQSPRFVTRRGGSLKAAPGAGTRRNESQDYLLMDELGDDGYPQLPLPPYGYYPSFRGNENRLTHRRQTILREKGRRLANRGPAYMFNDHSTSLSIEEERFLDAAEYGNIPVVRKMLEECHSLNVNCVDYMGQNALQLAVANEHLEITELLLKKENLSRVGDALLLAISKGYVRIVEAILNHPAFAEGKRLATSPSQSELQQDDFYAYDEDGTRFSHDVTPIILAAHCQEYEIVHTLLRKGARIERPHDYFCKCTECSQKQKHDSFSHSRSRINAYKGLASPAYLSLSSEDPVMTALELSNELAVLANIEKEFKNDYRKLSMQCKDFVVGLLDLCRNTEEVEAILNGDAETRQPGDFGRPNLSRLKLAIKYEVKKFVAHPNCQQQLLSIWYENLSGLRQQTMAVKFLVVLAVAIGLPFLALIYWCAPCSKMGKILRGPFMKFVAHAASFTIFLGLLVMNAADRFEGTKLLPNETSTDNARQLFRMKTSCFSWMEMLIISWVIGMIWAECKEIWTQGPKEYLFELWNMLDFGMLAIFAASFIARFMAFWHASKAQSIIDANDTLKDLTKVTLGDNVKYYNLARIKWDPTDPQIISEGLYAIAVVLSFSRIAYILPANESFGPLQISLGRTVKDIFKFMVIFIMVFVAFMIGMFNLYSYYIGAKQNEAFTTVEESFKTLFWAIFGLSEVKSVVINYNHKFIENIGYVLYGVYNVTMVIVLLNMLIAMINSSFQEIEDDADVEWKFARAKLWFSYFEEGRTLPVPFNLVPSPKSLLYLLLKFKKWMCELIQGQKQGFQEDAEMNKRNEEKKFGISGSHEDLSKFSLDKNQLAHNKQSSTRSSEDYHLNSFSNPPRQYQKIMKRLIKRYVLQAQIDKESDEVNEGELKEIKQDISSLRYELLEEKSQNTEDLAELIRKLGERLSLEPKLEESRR

For assay [11] the target is unchanged. As to the kind of experiment: activation of mouse TRPC6 channel, confirmation, selectivity assay for TRPC4 activator project, cell-based, HEK293, membrane potential dye, duplicate (AID 434950;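 active = membrane potential signal rise above negative control mean plus 3 SD in both duplicates, also active in the earlier TRPC4 screen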;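 as to activation: 0% = buffer only wells and 100% = acetylcholine maximal-effect wells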). As to conditions: HEK293 TRPC6, membrane potential fluorescence, at 10 µM; stronger effect = higher value.
Assay [12] has the same target. Nature of the assay: TRPC6 potentiation by TRPC4 potentiator hits, confirmation, selectivity assay for TRPC4 potentiator project, HEK293 cells, membrane potential dye, duplicate (AID 434952;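 active = compound raising the membrane signal above positive-control mean plus 3 SD in both repeats, and a primary screen hit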). As to conditions: HEK293 TRPC6, membrane potential dye fluorescence, at 10 µM, maximal acetylcholine added after compound; stronger effect = higher value.
Assay [13] concerns the target Short transient receptor potential channel 4 (Mus musculus) (UniProt Q9QUQ5). Nature of the assay: calcium flux activators in TRPC4/5HT1a cells, counter-screen for TRPC4 activator project, cell-based, second counter screen, HEK293 TRPC4/5HT1a, Fluo-4 (AID 434977;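 active = calcium signal rise above buffer-control mean plus 5 SD in both duplicates, and also a hit in the primary screen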;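 as to activation: plate controls were assay buffer for no effect and maximal serotonin response for full effect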). The following applies: Fluo-4 calcium flux, at 10 µM; stronger effect = higher value.
Assay [14] in a line: calcium flux inhibitors in TRPC4/5HT1a cells, confirmation, counter-screen for TRPC4 inhibitor project, cell-based, second counter screen, HEK293 TRPC4/5HT1a, Fluo-4 (AID 434978;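 active = primary screen active whose calcium signal fell more than 3 SD beyond the full-serotonin control mean in both duplicate plates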;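 as to outcome: serotonin given first at submaximal then at maximal dose after compound preincubation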). The following applies: Fluo-4 calcium flux, at 10 µM, serotonin added to trigger calcium flux; stronger effect = higher value.
Assay [15] has as its system TRPC4 (mouse), co-expressed with 5HT1a in HEK293. Nature of the assay: calcium flux potentiators in TRPC4/5HT1a cells, confirmation, counter-screen for TRPC4 potentiator project, cell-based, second counter screen, HEK293 TRPC4/5HT1a, Fluo-4 (AID 434979;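 active = signal rise over 3 SD above mean of control wells given weak agonist, in both repeats and first screen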). As to conditions: Fluo-4 calcium flux, at 10 µM, serotonin added at its EC20 dose; stronger effect = higher value.
The nature of assay [16]: calcium flux activation in mu-opioid HEK293 cells, confirmation, counter-screen for TRPC4 activator project, cell-based, HEK293 mu-opioid receptor line (AID 449723;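 active = hit in primary screen, with calcium signal over 5 SD above buffer well mean in both duplicates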;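 also: counter screen cells carry the mu-opioid receptor alone and lack TRPC4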). The following applies: Fluo-4 calcium fluorescence, at 10 µM; stronger effect = higher value.
Assay [17] can be described thus: calcium flux enhancement in mu-opioid HEK293 cells, confirmation, counter-screen for TRPC4 allosteric potentiator project, cell-based, HEK293 mu-opioid receptor line (AID 449724;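 active = calcium signal rise more than 3 SD above the low-dose agonist control mean, in both duplicate plates and the primary screen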;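 also: HEK293 cells carrying mu-opioid receptor only with no TRPC4 channel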). As to conditions: Fluo-4 calcium flux, at 10 µM, compound added before EC20 DAMGO stimulus; stronger effect = higher value.

For some of these results: Potency and affinity values are given separately. The source made the active and inactive calls.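 The calls were made as follows, unless noted: active = primary screen hit whose fluorescence ratio, in both repeats, exceeds the weak agonist control mean by 3 SD; inactive = the rest.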

For `COc1ccc(C(=O)N2CCN(c3c(C)cccc3C)CC2)cc1OC`, the result in assay [1], in assay [2], in assay [3], in assay [4], in assay [5] and in assay [6] was inactive. Moreover, the outcome in [7], in [8], in assay [9], in assay [10], in [11] and in assay [12] was inactive. Further, the result in [13], in [14], in [16] and in assay [17] was inactive. Also, the potentiation in assay [15] was 15% (active).

On to `O=C(C1=C[C@H](c2ccc(C(F)(F)F)cc2)C[C@H](OCCCCO)O1)N1CCOCC1`, for which the outcome in [1], in assay [2], in assay [3], in assay [4], in assay [5] and in [6] was inactive. Also, the result in [7], in assay [8], in assay [9], in assay [10], in assay [12] and in assay [13] was inactive. Further, the result in assay [14], in [15], in [16] and in [17] was inactive. Also, the activation in [11] was 27.5% (active).

For the compound `Cc1cc(NC(=O)C(C)SCC(=O)N(Cc2ccccc2)c2ccccc2)no1` (stereo unspecified), the result in [1], in assay [2], in [3], in assay [4], in assay [6] and in assay [7] was inactive. For the same compound, the outcome in assay [8], in assay [9], in [10], in [11], in [12] and in assay [13] was inactive. Besides, the result in assay [15], in assay [16] and in assay [17] was inactive. The results for the inhibition in assay [5] and in [14] were 90% (active) and 25.3% (active), respectively.

With `CCCNc1nc2ccccc2n2c(C)nnc12`, the result in assay [1], in [2], in assay [3], in assay [4], in assay [7] and in assay [8] was inactive. Moreover, the result in assay [9], in assay [10], in assay [11], in assay [12], in [13] and in [14] was inactive. The outcome in assay [15], in assay [16] and in [17] was inactive. Further, the values for the inhibition in assay [5] and in assay [6] were 73% (active) and 39% (active), respectively.

For `COc1ccc(C(=O)CN2CCN(CCN3C(=O)c4cccc5cccc(c45)C3=O)CC2)cc1`, the outcome in assay [1], in [2], in [5], in [6], in [7] and in [8] was inactive. The outcome in [9], in [10], in [11], in assay [12], in assay [13] and in assay [14] was inactive. In addition, the result in assay [16] and in assay [17] was inactive. The potentiation in assay [3] is 21% (active); in assay [4], 29% (active); in assay [15], 18.9% (active).

Consider `Cc1ccc(C)n1-c1nnc(N2CCC(C(=O)NCCCN3CC(C)CC(C)C3)CC2)s1` (stereo unspecified), for which the activation in assay [1] is 67% (active); in assay [13], 20.3% (active). Besides, the outcome in assay [2], in [3], in assay [4], in [5], in [6] and in assay [7] was inactive. In addition, the result in assay [8], in assay [9], in [10], in [11], in assay [12] and in assay [14] was inactive. In addition, the outcome in [15], in [16] and in assay [17] was inactive.

With `O=C1CC2(CCN(S(=O)(=O)c3ccccc3F)CC2)Oc2ccccc21`, the outcome in assay [1], in assay [2], in assay [3], in assay [5], in assay [6] and in assay [7] was inactive. Besides, the result in assay [8], in assay [9], in assay [10], in assay [11], in [12] and in [13] was inactive. Also, the result in assay [14], in assay [16] and in assay [17] was inactive. In addition, the potentiation in assay [4] was 21% (active); in assay [15] it was 34.2% (active).

Take `C=CCn1c(SCCN2CCOCC2)nc2c1c(=O)[nH]c(=O)n2C`: the outcome in [1], in assay [2], in assay [3], in [4], in assay [5] and in [6] was inactive. Besides, the result in assay [7], in [8], in assay [9], in [10], in [11] and in assay [12] was inactive. The outcome in assay [13], in [14], in assay [16] and in [17] was inactive. Moreover, the potentiation in [15] was 35.7% (active).

Broadly, the inhibition is the change of the read-out against control, counted positive when it falls.
